# About 83,000 compounds went through this panel and 20% of them were active in at least one assay; those are over-represented in the sample as a whole.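 In brief: 96-well plates, 48 h treatment, single concentration, percent growth endpoint.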 Calls of active or inactive are those of the source. The calls were made as follows: active = growth percent below 10; inactive = the rest.
# Test system: HT29 colon
# Test: NCI-60 one-dose screen, 48 h (100 = growth as untreated, 0 = no growth, -100 = all killed)
# Settings: 10 µM unless noted
row,SMILES,growth
1,CC1=CCc2ccccc21,95.7% (inactive)
2,O=C1Nc2ccccc2/C1=C/C(=O)c1ccc(N2CCCCC2)cc1,32.8% (inactive)
3,COc1ccc2nc3c(cc2c1)C(=O)CC(c1ccccc1)C3 (stereo not drawn),9.97% (active)
4,Oc1ccc(N=Nc2nccs2)c(O)c1,51.5% (inactive)
5,Cc1cc(-c2ccc(N=Nc3c(S(=O)(=O)O)cc4cc(S(=O)(=O)O)cc(N)c4c3O)c(C)c2)ccc1N=Nc1cc(S(=O)(=O)O)c2ccccc2c1O,100% (inactive)
6,C#CCNC(=O)CC[C@]1(C)[C@H]2CC[C@@H]3[C@@H]([C@@](C)(O)CCC=C(C)C)CC[C@@]3(C)[C@]2(C)CC[C@H]1C(=C)C,-30.8% [100 µM] (active)
7,CC(=O)Nc1ccc2nc3ccc(NC(C)=O)cc3[n+](-c3ccccc3)c2c1,115% (inactive)
8,CCN(CC)CCCCCCNc1cccc2cc(Br)cnc12,16.9% (inactive)
9,COc1ccc(NC(=S)NNc2ccc(-c3ccc(OC)c(OC)c3)nn2)cc1,109% (inactive)
10,O=[N+]([O-])c1cc([N+](=O)[O-])c(NN=C(c2ccc(O)cc2)c2ccc(O)cc2)cc1Cl,-82.6% (active)
11,CC(C)C1=NOC(=O)C1=Cc1cn(-c2ccccc2)nc1-c1cccc([N+](=O)[O-])c1,70.5% (inactive)
12,C=C(C)[C@@H]1CC[C@]2(C(=O)NCCNCCNCCN)CC[C@]3(C)[C@H](CC[C@@H]4[C@@]5(C)CC[C@H](O)C(C)(C)[C@@H]5CC[C@]43C)[C@@H]12,-39.6% [100 µM] (active)
13,O=C1COCCN1c1ccc(Nc2nc(Cl)nc(N3CCOCC3)n2)cc1,89.4% (inactive)
14,Cn1cc(-c2noc(-c3cn(C)c4ncc(F)cc34)n2)c2cc(Br)ccc21,47.3% (inactive)
15,CC1(C)NCCC[C@]2(C)[C@H]3C=CC4=C5C[C@](C)(CO)CC[C@]5(C)CC[C@@]4(C)[C@]3(C)CC[C@@H]12,-62.1% [100 µM] (active)
16,CCCC(NC(=O)OCc1ccccc1)C(=O)O (stereo not drawn),104% (inactive)
17,CC(C)C1=NOC(=O)C1=Cc1cn(-c2ccccc2)nc1-c1ccc(Cl)cc1,67.9% (inactive)
18,COc1cc(OC)cc(C(=O)Nc2cc(-c3cccnc3)nc(NCCCN3CCOCC3)n2)c1,85.2% (inactive)
19,Brc1ccc2c(c1)CN(C1CCCCC1)CO2,103% (inactive)

row,SMILES,growth
1,CC/C=C(\C)C(CCC)(CN=O)C(=O)OCC (stereo not drawn),106% (inactive)
2,O=C(Nc1ccc(F)cc1)c1ccccc1,114% (inactive)
3,O=C(O)c1cccc(CN2CCN(c3cc4c(cc3F)c(=O)c(C(=O)O)cn4C3CC3)CC2)c1O,102% (inactive)
4,COC(=O)c1c(C)[nH]c(/C=C2\N=C(c3ccc[nH]3)C=C2OC)c1C,-13.8% (active)
5,C=CCCC1(C)NC(=O)NC1=O (stereo not drawn),93.2% (inactive)
6,O=[N+]([O-])c1cccc(N=NNc2cccc([N+](=O)[O-])c2)c1,92.6% (inactive)
7,Cc1ccc(N)c(O)c1,95.8% (inactive)
8,CCN(CC)c1ccc2cc(NC(=O)OCCNC(=O)CCNC(=O)[C@H](CC(C)C)NC(=O)C(C)(C)NC(=O)C(C)(C)NC(=O)[C@H](CC(C)C)NC(=O)CCNC(=O)C(C)(C)NC(=O)[C@H](CC(C)C)NC(=O)CCNC(=O)[C@@](C)(CC)NC(=O)[C@H](C)NC(=O)CCNC(=O)C(C)(C)NC(=O)[C@H](C)NC(=O)[C@@H]3CCCN3C(=O)[C@@](C)(CC)NC(=O)[C@H](Cc3ccccc3)NC(=O)C3CCCN3C(=O)C(C)(C)NC(=O)C3CCCN3C(=O)C(C)(C)NC(C)=O)c(=O)oc2c1 (stereo partly drawn),-81.4% (active)
9,COC(=O)[C@]12CCC(C)(C)C[C@H]1C1=CC[C@@H]3[C@@]4(C)C/C(=C/c5cccnc5)C(=O)C(C)(C)[C@@H]4CC[C@@]3(C)[C@]1(C)CC2,-15.9% [100 µM] (active)
10,CC(C)[C@H]1COC(=O)N1[C@@H]1C(=O)N([C@@H](CCC(=O)N2CCN(C3CCCC3)CC2)C(=O)N[C@@H]2CCCc3ccccc32)[C@@H]1/C=C/c1cccc(Cl)c1,13% (inactive)
11,CCN=Cc1c(O)c(O)c(C(C)C)c2cc(C)c(-c3c(C)cc4c(C(C)C)c(O)c(O)c(C=NCC)c4c3O)c(O)c12,25% (inactive)
12,O=c1cc(-c2ccccc2)oc2c(O)c(O)ccc12,77.4% (inactive)
13,COc1ccc(C2NC(=O)C(C#N)c3c2sc2c(F)cccc32)cc1 (stereo not drawn),50.5% (inactive)
14,COc1cc(-c2nc(SCCC(C)C)nc(Nc3ccccc3)c2C#N)cc(OC)c1OC,82.3% (inactive)
15,O=C(N/N=C\c1cc(Cl)ccc1O)N/N=C/c1cc(Cl)ccc1O,93.9% (inactive)
16,Cc1ccc(S(=O)(=O)Oc2ccc([N+](=O)[O-])cc2[N+](=O)[O-])cc1,98.2% (inactive)
17,COCCCNc1nc(NC(=O)c2cc(OC)cc(OC)c2)cc(-c2cccnc2)n1,95.5% (inactive)
18,CC1(C)CC[C@]2(C(=O)O)CC[C@]3(C)C(=CC[C@@H]4[C@@]5(C)C/C(=C/c6ccco6)C(=O)C(C)(C)[C@@H]5CC[C@]43C)[C@@H]2C1,-56.7% [100 µM] (active)
19,O=C(N=c1n(-c2ccccc2)nc2n1CCN2C1=NCCN1)c1ccc(Cl)cc1,67.5% (inactive)
